# TRHR enhancer = qHTS for Small Molecule Agonists and Allosteric Enhancers of Human TRH Receptor: Primary Screen for Enhancers | Thyrotropin-releasing hormone receptor (Homo sapiens), P34981 | TRHR cells, fluo-8 calcium fluorescence, EC20 TRH enhancement | enhancement, % at 2 µM | hit rate 0.66% among 360,000 | AID 493056, 2011; in the data active = enhancement above about 30%; also: 0% is about no effect
#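 Enhancer read-out: after compound pinning and an initial kinetic agonist-mode read, an EC20 of TRH (10 nM final) was injected and fluo-8 calcium signal (Ex 480/Em 530) followed at 1 s/cycle for 100 cycles in TRHR-expressing cells.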
# TRHR agonist = qHTS for Small Molecule Agonists and Allosteric Enhancers of Human TRH Receptor: Primary Screen for Agonists. hit rate 0.18% among 360,000. activation, % at 2 µM. TRHR cells, calcium flux fluo-8, FDSS agonist mode. Thyrotropin-releasing hormone receptor (Homo sapiens), P34981; also: 0% is about no effect
#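 Agonist-mode FDSS calcium read (Ex 480/Em 530, 1 s cycles) in 1536-well TRHR cells with fluo-8 dye, after 10-cycle baseline and 23 nL compound addition; TRH at EC20 (10 nM final) added afterwards for the enhancer phase.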
# D1 ag = Allosteric Agonists of the Human D1 Dopamine Receptor: qHTS. D(1A) dopamine receptor (Homo sapiens), P21728. hit rate 1% among 360,000. activation, % at 2 µM. AID 504660, 2011. HEK293 T-REx D1 cells, calcium flux, agonist mode; also: 0% is about no effect
# Target sequence (P21728 whole entry, looked up): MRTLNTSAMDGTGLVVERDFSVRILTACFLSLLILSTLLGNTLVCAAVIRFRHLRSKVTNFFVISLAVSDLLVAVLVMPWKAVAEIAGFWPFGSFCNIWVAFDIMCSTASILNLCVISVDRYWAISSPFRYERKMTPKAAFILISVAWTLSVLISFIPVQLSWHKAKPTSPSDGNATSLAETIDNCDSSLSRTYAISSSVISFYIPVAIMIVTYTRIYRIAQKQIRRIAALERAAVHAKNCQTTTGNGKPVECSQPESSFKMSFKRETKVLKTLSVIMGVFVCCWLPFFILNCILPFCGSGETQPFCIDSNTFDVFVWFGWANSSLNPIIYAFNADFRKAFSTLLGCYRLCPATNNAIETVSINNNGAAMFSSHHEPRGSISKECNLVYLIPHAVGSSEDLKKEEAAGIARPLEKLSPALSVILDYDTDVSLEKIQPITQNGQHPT
#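 Inducible HEK293 T-REx D1 cells, force-coupled to calcium signalling, were plated at 4000 cells/well with tetracycline and held overnight at 30 C. After no-wash calcium dye loading, compound-evoked calcium rise over 180 s flagged agonists.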
# D1 PAM = Potentiators of Human D1 Dopamine Receptor: qHTS; HEK293 TREx D1 cells, calcium flux, dopamine EC20 potentiation; D(1A) dopamine receptor (Homo sapiens), P21728; potentiation, % at 10 µM; AID 504651, 2011; hit rate 0.036% among 360,000; in the data active = potentiation above about 30%; also: 0% is about no effect
# D1 antagonist = Antagonist of Human D 1 Dopamine Receptor: qHTS | D(1A) dopamine receptor (Homo sapiens), P21728 | HEK293 TREx D1 cells, calcium flux, dopamine EC80; hits give low values | activity change, negative = inhibition, % at 10 µM | hit rate 3.2% among 360,000 | AID 504652, 2011; in the data active = activity change below about -30%; also: % is scaled to controls: 0 for no effect and ±100 for the full control effect
#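 Using tetracycline-induced force-coupled D1 Hek293 cells and a calcium dye, signals were followed for 180 s after compound, then for 180 s after EC80 dopamine, to detect inhibitors.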
# Epigenetic derep = Quantitative High-Throughput Screen for Regulators of Epigenetic Control; murine LDR cells, GFP reporter derepression, 30 h; Potency, µM (highest dose often 53.9 µM), without a hit: at the top dose GFP activation, actives largely listed as activators; hit rate 0.2% among 280,000; AID 1865, 2009; active = well fitted activation curve with a large enough effect; inconclusive = small, poorly fitted or top-dose-only effect; also: potency is read from the fitted curve at half-maximal effect; % of control where 0% means no effect; nearly all actives have a fitted effect of over 60% in size
#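 Murine LDR cells carrying a silenced, genomically integrated CMV-driven GFP reporter were exposed to compound for 30 hours at 37 C. After PBS washes, GFP-positive cells (20–120 um objects) were counted by laser-scanning microplate cytometry.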
# Active calls of the source: *; ? = inconclusive; nt = no result shown; [ ] = another dose, or the depositor's remark. Most compounds without a hit are left out; they make up all but 4.6% or so of the library. Rule as the data show it, unless noted: active = activation above about 30%; inactive = the rest.
SMILES,TRHR enhancer,TRHR agonist,D1 ag,D1 PAM,D1 antagonist,Epigenetic derep
Cc1cc2c(cc1C)NC(c1c(C)n(C)n(-c3ccccc3)c1=O)C1=C(CC(C)(C)CC1=O)N2 (centres undefined),0.6,42.9*,81.4*,-3.9,9.1,0.9%
O=C(NCc1ccccc1)C1CCN(c2ncnc3c2nc2n3CCCCC2)CC1,3.7,-0.4,-0.5,-2.9,-32.6*,-1.2%
O=C(N/C(=C\c1ccccc1)C(=O)N1CCOCC1)c1ccco1,30.4*,-1.0,3.3,-1.6,-11.0,nt
CN1CCN(CCOCCOc2ccc(Br)cc2Cl)CC1,-2.0,1.0,4.9,-8.2,1.9,nt
COc1ccccc1N=c1oc2c(OC)cccc2cc1C(=O)NCc1ccco1,-5.7,-0.3,1.5,-2.5,-6.1,3.3%
CC(=O)c1ccc(N2CCCC2)c(F)c1,0.1,-0.8,1.1,-5.4,3.4,1.0%
CCc1nnc(NC(=O)c2ccc(OC)cc2OC)s1,1.6,0.3,3.0,-2.7,-30.2*,2.4%
CCCn1c(-c2nonc2N)nc2ccccc21,-4.0,0.3,0.9,-7.3,-61.9*,-0.8%
CCc1ccc(CN2CCc3nc(Nc4ccc5c(c4)OCCO5)ncc3C2)cc1,4.1,1.2,0.8,0.5,-66.0*,-6.2%
COc1ccc(C2NC(C(=O)O)Cc3c2[nH]c2ccccc32)cc1CN1CCN(c2ccc(F)cc2)CC1 (centres undefined),-3.2,-0.3,1.5,-15.3,-48.3*,-1.1%
C=CCSC(=S)Nc1c(C)n(C)n(-c2ccccc2)c1=O,5.0,0.7,3.2,1.9,-1.1,2.5%
CCc1ccccc1NS(=O)(=O)c1ccc2[nH]cc(C(=O)N3CCCCC3)c(=O)c2c1,14.8,-0.9,-1.6,-0.8,2.5,-3.9%
CN1CCN(C(=O)CCCN2C(=O)/C(=C/c3ccc(Cl)cc3)SC2=S)CC1,5.0,0.7,10.0,-13.2,-60.9*,nt
O=C(NCc1ccco1)c1ccc2c(c1)C(=O)c1ccccc1-2,2.2,-0.4,1.8,-4.2,-31.0*,0.0%
CCOc1ccc(CN2CCN(Cc3[nH]c4ccccc4c3C)CC2CCO)cc1 (centres undefined),18.8,2.2,47.6*,-0.9,-1.4,3.1%
Cc1nc2ccc(NC(=O)c3cc([N+](=O)[O-])cc([N+](=O)[O-])c3Cl)cc2s1,12.9,-0.4,0.9,-3.4,-54.6*,0.0%
COc1ccc(S(=O)(=O)NCCc2sc3nc(-c4ccc(C)cc4)nn3c2C)cc1F,-6.5,0.3,10.8,-2.1,nt,1.3%
COC(=O)C1=C(C)NC2=C(C(=O)CC(c3cccs3)C2)C1c1ccsc1 (centres undefined),2.7,-0.7,0.8,-8.3,-47.7*,3.6%
Cc1cc(NCc2ccccc2)c2ccccc2n1,-8.2,1.1,6.4,-2.0,-13.4,nt
CCCCNC(=S)N/N=C1\C(=O)c2cccc3cccc1c23,-3.3,-0.5,1.5,10.8,3.9,16.0%
CCOP(=O)(OCC)C(NC(=O)Nc1ccccc1)C(N)=O (centres undefined),-3.1,0.0,3.5,0.4,-32.1*,1.0%
COc1ccccc1NC(=O)c1ccc2ccccc2c1,-1.2,1.0,11.1,0.8,-4.4,nt
Fc1cccc(CNc2ncnc3ccc(-c4ccccc4Cl)cc23)c1,5.7,0.5,0.4,1.0,-8.2,nt
CCOC(=O)N1CCN(C(=O)c2ccc(N3CCCC3=O)cc2)CC1,-0.1,0.7,1.3,3.7,-7.4,-0.9%
Cc1nc2ccc(NC(=O)CCS(=O)(=O)c3ccc(Cl)cc3)cc2s1,-1.4,0.3,11.6,-3.0,-36.4*,4.2%
SMILES,TRHR enhancer,TRHR agonist,D1 ag,D1 PAM,D1 antagonist,Epigenetic derep
Cc1ccc(C(=O)CSc2nc3cc(C(=O)NC4CCCC4)ccc3c(=O)n2CC2CCCO2)cc1 (centres undefined),-1.9,1.0,1.2,3.5,4.2,1.5%
N#CCC(N)=C(C#N)C#N,-8.2,38.3*,80.2*,7.5,8.9,-1.7%
O=C(CCc1nc2cccnc2n1Cc1cccs1)Nc1cccc(Cl)c1,-4.2,2.1,3.8,-2.6,-7.9,-6.0%
O=C(NNc1ccc(F)cc1F)c1c(F)cccc1Cl,5.7,-0.3,4.8,-2.5,6.0,2.1%
CN(C)CCC=C1c2ccccc2C=Cc2ccccc21,8.8,1.0,13.4,-4.7,-100.1*,-0.2%
O=C(NCC(c1ccc(Cl)cc1)N1CCCCC1)c1ccccc1F (centres undefined),-6.2,-0.2,1.4,0.7,-1.3,0.0%
CCOc1ccc(C2c3c(oc4ccc(C)cc4c3=O)C(=O)N2CCCN2CCOCC2)cc1 (centres undefined),-0.3,0.3,1.4,-6.3,-4.9,0.0%
CCOC(=O)N1CCC(Nc2ncnc3c2cnn3-c2ccc(C)cc2C)CC1,29.8,-0.3,0.8,-3.9,-31.1*,-0.8%
CCc1ccc2oc(C(=O)N(Cc3ccc(N(C)C)cc3)Cc3ccco3)c(C)c2c1,-1.3,0.6,4.7,1.1,18.4,-1.9%
CCN(c1ccccc1)S(=O)(=O)c1cccc(C(=O)NCc2ccncc2)c1,31.4*,0.0,5.0,-9.5,7.1,nt
COc1ccc(CCNCc2cc(C)n(-c3ccc(OC)cc3)c2C)cc1,-13.9,-0.3,55.5*,-8.3,-6.5,nt
CCOc1ccc(N2CC(c3nc4ccccc4n3CCOc3ccccc3)CC2=O)cc1 (centres undefined),0.0,0.6,2.1,0.3,2.1,0.0%
Cc1c(-c2ccccc2)n(-c2ccc(Cl)cc2)c2nc3c(c(=O)n(C)c(=O)n3C)n12,5.9,0.8,6.4,-1.2,-5.6,-0.1%
COc1cc(C(=S)N2CCCCC2)ccc1OCC(=O)Nc1ccccc1Cl,4.6,-0.2,1.8,-0.3,4.1,-1.5%
CCOC(=O)C1CCCN(c2ncnc3c2cnn3-c2ccc(C)c(Cl)c2)C1 (centres undefined),-4.3,0.1,-0.8,-1.6,-34.3*,-1.4%
c1ccc(CNc2ncnc3nc[nH]c23)cc1,-5.7,0.2,2.4,-5.8,0.3,-3.0%
COc1ccc(C(=O)c2sc3nc(C)cc(-c4cccs4)c3c2N)cc1,9.7,-1.1,-0.4,-3.4,13.7,1.5%
Clc1ccc(OCCCCCN2CCCC2)c(Br)c1,0.9,0.0,73.1*,-6.5,-9.7,-0.9%
Nc1c(C(=O)Nc2ccc(Cl)cc2F)sc2nc(-c3cccs3)ccc12,0.4,3.1,16.0,-0.3,-37.7*,8.0%

# Screening data from PubChem.
